# Source: PubChem (National Center for Advancing Translational Sciences (NCATS))
# Compounds with a hit are over-represented: about 10% of the library has one in this group of screens.
# hNpr1 antagonist: human Npr1 receptor antagonism. P16066. HEK293 hNpr1 GloSensor cGMP, ANP-stimulated luminescence. Potency, µM (highest dose often 46.3 µM), for the others: top-dose activity change, negative = inhibition, actives largely listed as inhibitors. 76,000 compounds, 1.6% hits; calls by dose curve; note: % is set by controls: 0 for no effect and ±100 for the full control effect; nearly all actives have a fitted effect of over 60% in size
#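 HEK293 cells stably expressing human Npr1 and cGMP GloSensor pGS-40F, loaded 2 h with 2% GloSensor reagent, given compound 30 min at room temperature. Luminescence read before and 20 min after 0.1 nM hNppA.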
# HEK293 tox: HEK 293 cell cytotoxicity; HEK 293 viability, ATP luminescence (CellTiter-Glo), 48-72 h; Potency, µM (highest dose often 115 µM), inactives show top-dose activity change, negative = cytotoxicity, hits mostly inhibitors; 94,000 compounds, 6.6% hits; AID 1345083; note: % is set by controls: 0 for no effect and ±100 for the full control effect; nearly all actives have a fitted effect of over 60% in size
#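 HEK 293 cells at 250 cells/well were exposed to compounds by pintool transfer for 48 or 72 hr at 37 degree Celsius, 5% CO2. Viability was read as ATP-coupled luminescence with CellTiter-Glo after 10 min at room temperature.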
# NIH3T3 tox: NIH 3T3 cell cytotoxicity; NIH 3T3 viability, CellTiter-Glo ATP luminescence, 48-72 h; 94,000 compounds, 4.3% hits; AID 1345082; Potency, µM (doses to about 96.7 µM), for the others: top-dose activity change, negative = cytotoxicity, actives largely listed as inhibitors; note: % is set by controls: 0 for no effect and ±100 for the full control effect; nearly all actives have a fitted effect of over 55% in size
#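 NIH 3T3 cells at 400 cells/well received 23 nL of compound by pintool and were incubated 48 or 72 h at 37 °C. Viability was read as ATP-coupled CellTiter-Glo luminescence.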
# GPT2 inhibitor: GPT2 alanine aminotransferase inhibition; 100,000 compounds, 0.25% hits; Recombinant GPT2, coupled pyruvate oxidase/HRP Amplex Red fluorescence; AID 1671188; Q8TD30; Potency, µM (top dose mostly 57.7 µM), for the others: at the top dose activity change, negative = inhibition, most hits filed as inhibitors; note: % is set by controls: 0 for no effect and ±100 for the full control effect; nearly all actives have a fitted effect of over 60% in size
#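 GPT2 10ng/uL, a-KG 250uM, L-Ala 2mM, HEPES pH7.5 + 0.0001% Tween; 30 min RT. Then Amplex mix (PO/HRP/ThPP), 30 min RT dark, fluorescence. AOA 50uM used as positive control.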
# FLuc inh: inhibitors of firefly (Photinus pyralis) luciferase; purified P. pyralis luciferase, luminescence, biochemical; Potency, µM (highest dose often 115 µM), usual class: inhibitors; 76,000 compounds, 2.5% hits; note: % is set by controls: 0 for no effect and ±100 for the full control effect; nearly all actives have a fitted effect of over 65% in size
#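 Luminescence read by CCD imager after adding enzyme (10nM final) to wells holding compound, titrated in qHTS. Substrates 10uM each D-luciferin and ATP; buffer 50mM Tris acetate pH 7.5, 10mM Mg acetate, Tween-20, BSA.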
# NPR1 antag cnf: confirmation of human Npr1 natriuretic peptide receptor antagonists; shares compounds with hNpr1 antagonist; HEK293 hNpr1 cGMP GloSensor luminescence, ANP-stimulated; Potency, µM (top dose mostly 57.6 µM), for the others: top-dose activity change, negative = inhibition, usual class: inhibitors; 1,400 compounds, 76% hits; AID 1347044; calls by dose curve; note: nearly all actives have a fitted effect of over 70% in size
# Npr2 selectivity: antagonizes human Npr2, subtype selectivity check | shares compounds with hNpr1 antagonist | HEK293 hNpr2 GloSensor cGMP luminescence, CNP-stimulated | Potency, µM (highest dose often 57.6 µM), without a hit: top-dose activity change, negative = inhibition, most hits filed as inhibitors | AID 1347046 | 1,400 compounds, 67% hits; calls by dose curve; note: nearly all actives have a fitted effect of over 70% in size
# Target sequence (P20594 whole entry, looked up): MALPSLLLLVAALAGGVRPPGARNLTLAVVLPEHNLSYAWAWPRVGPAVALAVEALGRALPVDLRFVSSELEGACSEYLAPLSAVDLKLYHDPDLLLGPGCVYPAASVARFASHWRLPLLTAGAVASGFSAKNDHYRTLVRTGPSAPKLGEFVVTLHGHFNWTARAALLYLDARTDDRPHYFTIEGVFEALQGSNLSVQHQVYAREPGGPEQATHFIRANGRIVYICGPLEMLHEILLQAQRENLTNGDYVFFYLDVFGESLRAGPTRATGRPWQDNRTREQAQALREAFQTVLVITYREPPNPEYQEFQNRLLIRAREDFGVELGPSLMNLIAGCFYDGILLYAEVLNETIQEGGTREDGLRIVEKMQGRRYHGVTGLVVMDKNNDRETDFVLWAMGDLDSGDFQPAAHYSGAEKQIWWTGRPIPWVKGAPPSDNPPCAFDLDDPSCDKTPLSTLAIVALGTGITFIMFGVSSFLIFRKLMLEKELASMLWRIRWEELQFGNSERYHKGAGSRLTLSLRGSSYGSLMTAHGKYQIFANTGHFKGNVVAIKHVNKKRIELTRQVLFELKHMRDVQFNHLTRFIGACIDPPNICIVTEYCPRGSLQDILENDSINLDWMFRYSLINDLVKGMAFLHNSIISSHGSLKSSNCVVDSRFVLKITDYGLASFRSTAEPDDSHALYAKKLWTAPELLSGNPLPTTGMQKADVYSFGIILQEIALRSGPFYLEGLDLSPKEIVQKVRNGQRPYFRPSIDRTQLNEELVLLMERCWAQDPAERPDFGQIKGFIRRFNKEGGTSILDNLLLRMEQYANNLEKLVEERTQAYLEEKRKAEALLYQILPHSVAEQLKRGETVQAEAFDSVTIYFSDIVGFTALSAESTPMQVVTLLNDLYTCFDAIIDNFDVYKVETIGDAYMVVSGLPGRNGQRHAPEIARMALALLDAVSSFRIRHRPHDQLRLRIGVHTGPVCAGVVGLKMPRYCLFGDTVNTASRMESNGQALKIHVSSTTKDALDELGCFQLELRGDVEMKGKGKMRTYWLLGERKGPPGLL
# FLuc inh counter: FLuc enzyme inhibition, Npr1 counter-screen; Potency, µM (series often up to 57.6 µM), inactives show at the top dose activity change, negative = inhibition, actives largely listed as inhibitors; AID 1347047; 1,400 compounds, 0.7% hits; purified FLuc enzyme, luminescence, Km substrate; shares compounds with hNpr1 antagonist; note: 0% is about no effect
# GloSensor ctrl: counter-screen for Npr1 antagonists: GloSensor control cell line. shares compounds with hNpr1 antagonist. HEK293 GloSensor cGMP, SNP-stimulated, luminescence. Potency, µM (top dose mostly 57.6 µM), inactives show at the highest dose activity change, negative = inhibition, usual class: inhibitors. 1,400 compounds, 69% hits; calls by dose curve; note: % is set by controls: 0 for no effect and ±100 for the full control effect; nearly all actives have a fitted effect of over 70% in size
# Numbers without * were called inactive; i = inactive; ? = inconclusive; · = no result given; [ ] = dose if it differs, or a comment. Unless noted, calls come from the whole dose curve; as a rule, active = well fitted curve in the direction sought with a large enough effect; inconclusive = small, poorly fitted or top-dose-only effect, or another doubt; inactive = no such curve, though single readings can be large; an effect the other way counts as inactive or inconclusive. Potency is the fitted concentration of half-maximal effect.
SMILES,hNpr1 antagonist,HEK293 tox,NIH3T3 tox,GPT2 inhibitor,FLuc inh,NPR1 antag cnf,Npr2 selectivity,FLuc inh counter,GloSensor ctrl
COc1ccc(CCC(=O)N2CCC(Cc3nc(-c4ccc(F)cc4)no3)CC2)cc1,5.62µM*,?,?,i,i,4.32µM*,10.9µM*,0.4%,10.9µM*
COCCn1cc2c3c(cccc31)CN(C(=O)CCCc1ccccc1)CC2,-29.4%,?,?,i,i,·,·,·,·
CN(C)c1cccc(Oc2nnnn2[C@H]2CO[C@H]3[C@@H]2OC[C@@H]3NCC2CC2)c1,-4.0%[70.6 µM],-19.9%[172 µM],-6.8%[174 µM],-0.7%[88.5 µM],i,·,·,·,·
Cc1cccc(-c2cnc3[nH]cc(CC(=O)N4CCOCC4)c3c2)c1,12.6µM*,?,?,0.2%[88.5 µM],i,12.5µM*,25µM*,-20.7%[86.2 µM],9.94µM*
O=C(Nc1ccc(F)cc1)c1ccc2cc[nH]c2n1,·,?,?,1.9%[88.5 µM],·,25µM*,31.4µM*,0.886µM*,25µM*
O=C1N[C@H](CC(=O)N2CCC(Cc3ccccc3)CC2)C(=O)Nc2ccccc21,10µM*,?,-20.7%,i,i,19.3µM*,12.2µM*,-0.5%,-19.5%
CCC(O)C(=O)N1CCc2onc(-c3ccc(-c4ccccc4)cc3)c2C1 (stereo unspecified),11.2µM*,?,?,4.2%,i,24.3µM*,24.3µM*,?,24.3µM*
c1ccc(-c2cc3c(ccn3Cc3ccncc3)c(N3CCOCC3)n2)cc1,-7.8%[70.6 µM],?,?,?,i,·,·,·,·
CNC(=O)c1cc(-c2ccc(C)cc2)cc2c1OCCN2Cc1cccnc1,6.0%[70.6 µM],?,?,-1.1%[88.5 µM],i,·,·,·,·
O=C(c1ccc(F)cc1Cl)N1CCC(Cc2nc(-c3ccc(F)cc3)no2)CC1,3.16µM*,31.6µM*,?,i,i,3.06µM*,3.06µM*,4.4%,3.06µM*
O=C(c1cc2c(s1)CN(C1CCCC1)C2)N1CCCN(c2ncccn2)CC1,-10.1%,?,?,i,i,·,·,·,·
COC(=O)C1=C(C)N=C2SC=C(CC(=O)N3CCC(C)CC3)N2C1c1cccc(OC)c1 (stereo unspecified),?,39.8µM*,?,i,i,?,19.3µM*,-1.0%,-6.4%
Cc1ccc(-c2cc3c(=O)n(CCNC(=O)c4ccoc4)ccn3n2)c(C)c1,-5.4%,?,?,i,?,·,·,·,·
O=C(Nc1ccc2cn[nH]c2c1)c1ccc2c(c1)OCCN(c1ccccc1)C2,?,44.7µM*,39.8µM*,-9.2%[88.5 µM],i,35.3µM*,?,-18.4%[86.2 µM],35.3µM*
Cc1cc(C)n(CC(=O)N(C)C2CCc3nn(CC4CC4)c(=O)n3CC2)n1 (stereo unspecified),0.6%,0.2%,-13.7%,-10.2%,i,·,·,·,·
COC(=O)[C@@H]1Cc2ncn(Cc3ccc(Cl)cc3)c2CN1C(=O)c1ccc(C(F)(F)F)cc1,-25.4%,?,?,-6.9%,i,?,-8.1%,0.1%,?
CCC1=C(C(=O)OC)C(c2ccccc2F)N2C(CC(=O)N3CCCC3)=CSC2=N1 (stereo unspecified),?,-16.9%,-25.8%,i,i,-29.3%,?,2.8%,?
COc1cccc(-c2ccc(CN3CCCC3C(=O)NCc3ccc(F)cc3)cc2)c1 (stereo unspecified),·,?,?,-2.8%,·,·,·,·,·
NC(=O)c1cccnc1OC1CCN(C(=O)c2cccc(Cl)c2)C1 (stereo unspecified),3.6%,?,-6.7%,i,i,·,·,·,·
O=C1NC2(CCN(Cc3ccccc3)C2)COc2ccccc21 (stereo unspecified),1.6%[70.6 µM],?,?,-1.7%[88.5 µM],i,·,·,·,·
Cn1nccc1C(=O)N1CCC2(CC1)OC(=O)N(CCOc1ccccc1)C2(C)c1cccnc1 (stereo unspecified),2.4%,-5.3%,?,-14.7%,i,·,·,·,·
O=C(c1cc(F)ccc1F)N1CCC(Cc2nc(-c3ccccc3)no2)CC1,5.62µM*,?,?,i,i,7.69µM*,9.68µM*,-14.7%,8.62µM*
Cc1cc(C(F)(F)F)nn1CC(=O)N1CCc2nn(CC3CC3)c(=O)n2CC1,-1.6%,-0.1%,i,i,i,·,·,·,·
COc1ccc(-c2noc(CC3CCN(C(=O)Cc4ccccc4Cl)CC3)n2)cc1,10µM*,?,?,0.9%,i,17.2µM*,21.7µM*,0.8%,19.3µM*
CCC1=C(C(=O)OC)C(c2ccccc2Cl)N2C(CC(=O)NCC3CC3)=CSC2=N1 (stereo unspecified),?,?,-25.6%,?,i,·,·,·,·
SMILES,hNpr1 antagonist,HEK293 tox,NIH3T3 tox,GPT2 inhibitor,FLuc inh,NPR1 antag cnf,Npr2 selectivity,FLuc inh counter,GloSensor ctrl
CC(C)C(=O)N1Cc2ccccc2CC2(CCCN(Cc3ccncc3)C2)C1 (stereo unspecified),·,-26.2%,-15.4%,-4.5%,·,·,·,·,·
CSc1cccc(NC(=O)c2cc3c(N4CCSCC4)nc(C)cn3n2)c1,-13.9%,?,?,i,i,·,·,·,·
COc1ccccc1C(=O)N1CCC(Cc2nc(-c3ccc(F)cc3)no2)CC1,6.31µM*,?,?,-3.5%,i,9.68µM*,12.2µM*,-0.3%,10.9µM*
Cc1ccsc1C(=O)N1CCC2(CC1)N=C(c1cccc(Br)c1)NO2,12.6µM*,?,?,-1.0%,i,27.3µM*,?,3.3%,27.3µM*
CCn1nccc1C(=O)N1CCC(CCOc2ccc(F)cc2)C1 (stereo unspecified),12.6µM*,35.5µM*,?,-23.3%,i,21.7µM*,24.3µM*,-2.7%,24.3µM*
C[S+](=O)([O-])NCCn1ccc2cc(OC3CCN(c4ncc(F)cn4)CC3)cnc21,22.4µM*,?,?,-5.9%[88.5 µM],i,19.8µM*,28µM*,-0.6%[86.2 µM],22.2µM*
